Experimental data published in PubChem BioAssay AID686978 (National Center for Advancing Translational Sciences (NCATS), 2013).
Among all 420,000 compounds or so, about 64,000 (15%) were called active. Another 27% or so got no clear call; they are omitted. These entries were drawn from the full list. Values without a mark were called inactive. The call rests on the fitted dose curve; in most records, active means well fitted inhibition curve with a large enough effect; inconclusive means small, poorly fitted or top-dose-only effect; inactive means flat fitted curve, though single readings scatter. Peptide text beside a SMILES is read from it.

assay: qHTS for Inhibitors of human tyrosyl-DNA phosphodiesterase 1 (TDP1): qHTS in cells in absence of CPT; conditions: DT40 Tdp1-/- hTDP1 cells, no CPT, ATP luminescence, 48 h; activity change, negative = growth inhibition: at 46.2 µM (top of the series); further: nearly all actives have a fitted effect of over 55% in size
Outline: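 Camptothecin absent (DMSO only). Human TDP1-complemented DT40 knockout cells, 400 cells/well, 37 °C for minimum 48 hr; ATP measured via CellTiter-Glo, 30 min dark incubation, luminescence.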
On the % scale 0 is the no-effect control and ±100 the full control effect; potency means the concentration at half of the fitted maximal effect.

Q: Which “activity change, negative = growth inhibition” value does the source give for `O=C(c1cc2ccccc2s1)N1CCN(c2ccccn2)CC1` here?
A: -1.53%

Q: With `Oc1ccccc1C=NC1CCCCC1N=Cc1ccccc1O` (stereo not given) as the compound, how does the “activity change, negative = growth inhibition” value read?
A: 7.72%

Q: With `COc1cc(N=Cc2c(O)[nH]c3ccccc23)cc(OC)c1OC` as the compound, how does the Potency read?
A: 13 µM (active)

Q: With `Cc1ccc(Sc2ccc(NC(=O)c3ccc(F)cc3)cc2C#N)cc1` as the compound, how does the Potency read?
A: 11.6 µM (active)

Q: For `Cc1cc(NC(=O)CSc2nc3ccccc3n2CC(C)C)no1`, which “activity change, negative = growth inhibition” value is on record?
A: -4.04%

Q: With `CC(C)OC(=O)Cn1nc(C(F)(F)F)c2c1CCCC2` as the compound, how does the “activity change, negative = growth inhibition” value read?
A: -2.71%

Q: Which “activity change, negative = growth inhibition” value does the source give for `Cc1nn(-c2ccccc2)c2c1C(=O)NC(=O)C(C)(C)C2` here?
A: -19.3%

Q: Which “activity change, negative = growth inhibition” value does the source give for `O=C(COC(=O)Cn1cnc2ccccc2c1=O)NCc1ccccc1Cl` here?
A: 2.41%

Q: With `O=C(COC(=O)CC1CC2CCC1C2)NC(=O)NC1CCCC1` (stereo not given) as the compound, how does the “activity change, negative = growth inhibition” value read?
A: -2.02%

Q: For `O=c1[nH][nH]c(C(F)(F)F)c1C=NCc1ccccc1Cl`, which “activity change, negative = growth inhibition” value is on record?
A: -5.68%

Q: For `CCOC(=O)c1c(C)[nH]c(CCC(=O)NCCCN2CCN(c3cc(C)ccc3C)CC2)c1C`, which Potency is on record?
A: 4.61 µM (active)

Q: For `O=C1CCN(C(=S)NCCc2ccccc2)CC1`, which “activity change, negative = growth inhibition” value is on record?
A: 4.41%

Q: Which “activity change, negative = growth inhibition” value does the source give for `Cc1ccc(C(=O)COC(=O)c2cccc(N3C(=O)c4c(C)nc5ccccc5c4C3=O)c2)cc1C` here?
A: 14.6%

Q: For `c1ccc(CN=C2Nc3ccccc3CS2)nc1`, which “activity change, negative = growth inhibition” value is on record?
A: -15.1%

Q: With `Cc1cc(C)c(S(=O)(=O)c2ccccc2)c(OC(=O)c2c(F)cccc2Cl)n1` as the compound, how does the “activity change, negative = growth inhibition” value read?
A: -16.8%

Q: With `COc1cc(OC)cc(C(=O)NC(C(=O)N2CCC2)C(C)C)c1` (stereo not given) as the compound, how does the “activity change, negative = growth inhibition” value read?
A: -6.14%

Q: Which “activity change, negative = growth inhibition” value does the source give for `O=C(C1=C(O)C(=O)N(CCOCCO)C1c1ccccn1)c1cccs1` (stereo not given) here?
A: 0.178%

Q: For `CC(=O)N=c1ncn(CC(COC(C)=O)OC(C)=O)c2nc[nH]c12` (stereo not given), which “activity change, negative = growth inhibition” value is on record?
A: -11.6%

Q: With `OCCNc1nc2ccccc2n1-c1ncnc2sc3c(c12)CCC3` as the compound, how does the Potency read?
A: 20.6 µM (active)

Q: Which “activity change, negative = growth inhibition” value does the source give for `COc1ccc(NC(C)=O)cc1NC(=O)CN1CCN(c2ccc(F)cc2)CC1` here?
A: -26.4%

Q: With `COCCn1c(-c2ccc(OC)c(OC)c2)nc2ccccc21` as the compound, how does the “activity change, negative = growth inhibition” value read?
A: -26.5%

Q: Which “activity change, negative = growth inhibition” value does the source give for `Oc1ccc2ccc3cccc[n+]3c2c1` here?
A: -17.9%

Q: For `O=C(NCCOc1ccccc1Cl)C(=O)Nc1ccccc1`, which Potency is on record?
A: 18.4 µM (active)

Q: With `CCOc1cc2[nH]c(=S)n(Cc3ccc(C(=O)NCCOC)cc3)c(=O)c2cc1OCC` as the compound, how does the “activity change, negative = growth inhibition” value read?
A: -12.9%

Q: With `CC(C)Nc1ncnc2c1nnn2Cc1ccccc1` as the compound, how does the “activity change, negative = growth inhibition” value read?
A: -22.2%

Q: With `COc1ccc(Nc2nc(NCc3ccco3)nc(N/N=C/c3ccccc3Cl)n2)cc1` as the compound, how does the Potency read?
A: 23.1 µM (active)

Q: For `O=C1COc2ccc(C(=O)COC(=O)c3cccnc3Cl)cc2N1`, which “activity change, negative = growth inhibition” value is on record?
A: -10.6%

Q: For `CCCCNC(=O)c1c[nH]c2ccc(S(=O)(=O)Nc3ccc(OCC)cc3)cc2c1=O`, which “activity change, negative = growth inhibition” value is on record?
A: -6.94%

Q: With `Oc1ccc(/C=N/Nc2nc(-c3ccccc3F)nc3ccccc23)c(O)c1` as the compound, how does the Potency read?
A: 7.31 µM (active)

Q: For `Cn1c(=O)c(=O)n(C)c2cc(S(=O)(=O)CCC(=O)N3CCCCC3)ccc21`, which “activity change, negative = growth inhibition” value is on record?
A: -4.15%

Q: Which “activity change, negative = growth inhibition” value does the source give for `COc1cccc(NC(=O)Cn2c3ccc(F)cc3c3nc4n(c(=O)c32)CCS4)c1` here?
A: 26.7%

Q: For `COc1nc(OC)nc(N(C)CCO)n1`, which “activity change, negative = growth inhibition” value is on record?
A: -10.8%

Q: Which “activity change, negative = growth inhibition” value does the source give for `Cc1cc(C(=O)N2CCCC2(C)C(=O)O)c(C)o1` (stereo not given) here?
A: -1.92%

Q: With `O=C(/C=C/c1ccc(F)cc1)NCCNC(=O)/C=C/c1ccc(F)cc1` as the compound, how does the “activity change, negative = growth inhibition” value read?
A: 4.93%

Q: Which “activity change, negative = growth inhibition” value does the source give for `NC(=O)C(Cc1ccccc1)NC(=O)C12CC3CC(CC(C3)C1)C2` (stereo not given) here?
A: -27.5%

Q: For `CC[C@H](C)CCCCC(=O)N[C@@H](CCN)C(=O)N[C@H](C(=O)N[C@@H](CCN)C(=O)N[C@H]1CCNC(=O)[C@@H]([C@H](C)O)NC(=O)[C@H](CCN)NC(=O)[C@H](CCN)NC(=O)[C@H](CC(C)C)NC(=O)[C@@H](CC(C)C)NC(=O)[C@H](CCN)NC1=O)[C@@H](C)O` (HELM PEPTIDE1{[CC[C@H](C)CCCCC(=O)[*:2]].[Dab].T.[Dab].[Dab].[Dab].[dL].L.[Dab].[Dab].[dT]}$PEPTIDE1,PEPTIDE1,5:R3-11:R2$$$V2.0), which “activity change, negative = growth inhibition” value is on record?
A: -14% [at 21.1 µM]

Q: For `Cc1ccccc1CSc1nc(-c2ccccc2)nc2c1Cc1c(CO)cnc(C)c1O2`, which “activity change, negative = growth inhibition” value is on record?
A: -18.4%

Q: For `Cc1ccc2nc(NC(=O)c3nc(SCc4ccccc4F)ncc3Cl)sc2c1`, which “activity change, negative = growth inhibition” value is on record?
A: 11%

Q: For `CC(C)(C)c1ccc(Oc2ccc(N)cc2)cc1`, which “activity change, negative = growth inhibition” value is on record?
A: -18.1%

Q: Which “activity change, negative = growth inhibition” value does the source give for `O=C(O)CSc1nccn1-c1cccc(Cl)c1` here?
A: -24.7%

Q: With `CCc1ccc(-n2nnc(-c3nc(-c4ccccc4)no3)c2C)cc1` as the compound, how does the “activity change, negative = growth inhibition” value read?
A: 3.01%

Q: Which Potency does the source give for `CC(=O)c1c(C)[nH]c(C(=O)COc2ccc3c(C)cc(=O)oc3c2)c1C` here?
A: 20.6 µM (active)

Q: With `O=C(O)CC1S/C(=N\N=C/c2ccccc2O)N(c2ccc(O)cc2)C1=O` (stereo not given) as the compound, how does the “activity change, negative = growth inhibition” value read?
A: -0.385%

Q: With `CCCn1c(C(O)c2cc(OC)ccc2OC)nc2ccccc21` (stereo not given) as the compound, how does the “activity change, negative = growth inhibition” value read?
A: -14.8%

Q: With `NC(=O)c1cc(-c2cccnc2)nc2ccc(Br)cc12` as the compound, how does the “activity change, negative = growth inhibition” value read?
A: -13.9%

Q: Which “activity change, negative = growth inhibition” value does the source give for `Cn1c(=O)[nH]c(=O)c2c1[nH]c(=S)n2Cc1ccccc1` here?
A: 26.7%

Q: Which “activity change, negative = growth inhibition” value does the source give for `COC(=O)C1C(=O)NCC1c1ccc(C)cc1` (stereo not given) here?
A: -5.08%

Q: For `c1cncc(-c2nnc3n2C2(CCCCC2)Cc2ccccc2-3)c1`, which “activity change, negative = growth inhibition” value is on record?
A: -8.67%

Q: With `Cc1ccccc1C(=O)Nc1ccccc1NC(=O)c1ccccc1C` as the compound, how does the “activity change, negative = growth inhibition” value read?
A: -28.3%

Q: With `COC(=O)c1ccc(OCC(=O)NC(C)(C)C)cc1` as the compound, how does the “activity change, negative = growth inhibition” value read?
A: 3.15%
